# Measurements as given in PubChem BioAssay (NCATS).
# For part of these data: Entries with a potency or affinity are not part of this list. Calls of active or inactive are those of the source.
# Conditions: Ebola virus entry reporter assay, green channel fluorescence
row,SMILES,outcome
1,CC(C)(C)NC[C@H](O)COc1ccccc1C1CCCC1,inactive
2,CN1C(=O)CC(=O)N(c2ccccc2)c2cc(Cl)ccc21,inactive
3,O=P(O)(O)C(O)(Cn1ccnc1)P(=O)(O)O,inactive
4,CN[C@H](CC(C)C)C(=O)N[C@H]1C(=O)N[C@@H](CC(N)=O)C(=O)N[C@H]2C(=O)N[C@H]3C(=O)N[C@H](C(=O)N[C@@H](C(=O)O)c4cc(O)cc(O)c4-c4cc3ccc4O)[C@H](O)c3ccc(c(Cl)c3)Oc3cc2cc(c3O[C@@H]2O[C@H](CO)[C@@H](O)[C@H](O)[C@H]2O[C@H]2C[C@](C)(N)C(O)[C@H](C)O2)Oc2ccc(cc2Cl)[C@H]1O (some centres undefined),inactive
5,CC(CCc1ccccc1)NCC(O)c1ccc(O)c(C(N)=O)c1 (centres undefined),inactive
6,CN=C1CN(O)C(c2ccccc2)=c2cc(Cl)ccc2=N1,inactive
7,Nc1nc2[nH]cc(CCc3ccc(C(=O)N[C@@H](CCC(=O)O)C(=O)O)cc3)c2c(=O)[nH]1,inactive
8,COc1cc(Br)c(C[N+]2(CCOCCC3CCC4CC3C4(C)C)CCOCC2)cc1OC (centres undefined),inactive
9,CNC(C)[C@@H]1CC[C@@H](N)[C@@H](O[C@H]2[C@H](O)[C@@H](O[C@H]3OC[C@](C)(O)[C@H](NC)[C@H]3O)[C@H](N)C[C@@H]2N)O1 (some centres undefined),inactive
10,CC(C)C[C@H](CN)CC(=O)O,inactive
11,CCCCCN(C)CCC(O)(P(=O)(O)O)P(=O)(O)O,inactive
12,CC(C)c1nc(N(C)S(C)(=O)=O)nc(-c2ccc(F)cc2)c1/C=C/C(O)CC(O)CC(=O)O (centres undefined),inactive
13,C=C1[C@H](CO)[C@@H](O)C[C@@H]1n1cnc2c(=O)[nH]c(N)nc21,inactive
14,O=C1Nc2ccc(Cl)cc2C(c2ccccc2Cl)=NC1O (centres undefined),inactive
15,Clc1ccc2c(c1)C(c1ccccc1)=NCc1nncn1-2,inactive

# Conditions: Ebola virus entry cell assay, ratio channel
SMILES,outcome,AC50
OC[C@H]1O[C@@H](n2cnc3c2NC=NC[C@H]3O)C[C@@H]1O,inactive,
CC(C)(C)NC[C@H](O)COc1ccccc1C1CCCC1,,3.55 µM (active)
CN[C@@H](C)Cc1ccccc1,inactive,
COc1ccnc(CS(=O)c2nc3cc(OC(F)F)ccc3[nH]2)c1OC (centres undefined),inactive,
CN1C(=O)CC(=O)N(c2ccccc2)c2cc(Cl)ccc21,inactive,
O=P(O)(O)C(O)(Cn1ccnc1)P(=O)(O)O,inactive,
C[C@]12C=CC(=O)N[C@@H]1CC[C@@H]1[C@@H]2CC[C@]2(C)[C@@H](C(=O)Nc3cc(C(F)(F)F)ccc3C(F)(F)F)CC[C@@H]12,inactive,
Cc1c(N)nc([C@H](CC(N)=O)NC[C@H](N)C(N)=O)nc1C(=O)N[C@H](C(=O)N[C@H](C)[C@@H](O)[C@H](C)C(=O)N[C@H](C(=O)NCCc1nc(-c2nc(C(=O)NCCCCN=C(N)N)cs2)cs1)[C@@H](C)O)[C@@H](O[C@@H]1O[C@@H](CO)[C@@H](O)[C@H](O)[C@@H]1O[C@H]1O[C@H](CO)[C@@H](O)[C@H](OC(N)=O)[C@@H]1O)c1cnc[nH]1,inactive,
CN[C@H](CC(C)C)C(=O)N[C@H]1C(=O)N[C@@H](CC(N)=O)C(=O)N[C@H]2C(=O)N[C@H]3C(=O)N[C@H](C(=O)N[C@@H](C(=O)O)c4cc(O)cc(O)c4-c4cc3ccc4O)[C@H](O)c3ccc(c(Cl)c3)Oc3cc2cc(c3O[C@@H]2O[C@H](CO)[C@@H](O)[C@H](O)[C@H]2O[C@H]2C[C@](C)(N)C(O)[C@H](C)O2)Oc2ccc(cc2Cl)[C@H]1O (some centres undefined),inactive,
CC(CCc1ccccc1)NCC(O)c1ccc(O)c(C(N)=O)c1 (centres undefined),inactive,
CCN1C(=O)NC(c2ccccc2)C1=O (centres undefined),inactive,
CCCCCCCCCCCCCCCC(=O)OCCC1CCN(CCCN2c3ccccc3Sc3ccc(S(=O)(=O)N(C)C)cc32)CC1,inactive,
CCC[C@@H]1C[C@@H](C(=O)N[C@@H]([C@H]2O[C@H](SC)[C@H](O)[C@@H](O)[C@H]2O)[C@H](C)Cl)N(C)C1,inactive,
CCN(CC)CC#CCOC(=O)C(O)(c1ccccc1)C1CCCCC1 (centres undefined),inactive,
CN=C1CN(O)C(c2ccccc2)=c2cc(Cl)ccc2=N1,,12.6 µM (active)
COc1cc(C)c(/C=C/C(C)=C/C=C/C(C)=C/C(=O)O)c(C)c1C,inactive,
CN[C@@H]1CCc2[nH]c3ccc(C(N)=O)cc3c2C1,inactive,
Nc1nc2[nH]cc(CCc3ccc(C(=O)N[C@@H](CCC(=O)O)C(=O)O)cc3)c2c(=O)[nH]1,inactive,
CN1CCN2c3ncccc3Cc3ccccc3C2C1 (centres undefined),inactive,
Nc1ccn([C@@H]2O[C@H](CO)[C@@H](O)C2O)c(=O)n1 (some centres undefined),inactive,

SMILES,outcome,AC50
NC(=O)[C@@H]1CCCN1C(=O)[C@H](Cc1cnc[nH]1)NC(=O)[C@@H]1CCC(=O)N1,inactive,
COc1cc(Br)c(C[N+]2(CCOCCC3CCC4CC3C4(C)C)CCOCC2)cc1OC (centres undefined),inactive,
COCC1=C(C(=O)OC(C)OC(=O)OC(C)C)N2C(=O)[C@@H](NC(=O)/C(=N\OC)c3csc(N)n3)[C@H]2SC1 (some centres undefined),inactive,
COc1cc([C@@H]2c3cc4c(cc3[C@@H](O[C@@H]3O[C@@H]5CO[C@@H](c6cccs6)O[C@@H]5[C@H](O)[C@@H]3O)[C@H]3COC(=O)[C@H]23)OCO4)cc(OC)c1O,inactive,
Nc1ccn([C@@H]2CS[C@H](CO)O2)c(=O)n1,inactive,
CNC(C)[C@@H]1CC[C@@H](N)[C@@H](O[C@H]2[C@H](O)[C@@H](O[C@H]3OC[C@](C)(O)[C@H](NC)[C@H]3O)[C@H](N)C[C@@H]2N)O1 (some centres undefined),inactive,
CO[C@H]1C=CO[C@@]2(C)Oc3c(C)c(O)c4c(O)c(c5c(nc6cc(C)ccn65)c4c3C2=O)NC(=O)/C(C)=C\C=C[C@H](C)[C@H](O)[C@@H](C)[C@@H](O)[C@@H](C)[C@H](OC(C)=O)[C@@H]1C,inactive,
COc1cc([C@@H]2c3cc4c(cc3C(O[C@@H]3O[C@@H]5CO[C@@H](C)O[C@H]5[C@H](O)[C@H]3O)C3COC(=O)[C@@H]32)OCO4)cc(OC)c1OP(=O)(O)O (some centres undefined),,7.08 µM (active)
CC(C)C[C@H](CN)CC(=O)O,inactive,
CO[C@@H]1[C@@H](O[C@@H]2O[C@H](C)[C@@H](O[C@H]3C[C@@](C)(O)[C@@H](O)[C@H](C)O3)[C@H](N(C)C)[C@H]2O)[C@@H](CC=O)C[C@@H](C)[C@@H](O[C@@H]2CC[C@H](N(C)C)[C@@H](C)O2)/C=C/C=C/C[C@@H](C)OC(=O)C[C@H]1O,,11.2 µM (active)
CO/N=C(/C(=O)N[C@@H]1C(=O)N2C(C(=O)O)=C(COC(N)=O)CS[C@H]12)c1ccco1,inactive,
C=CC1=C(C(=O)O)N2C(=O)[C@@H](NC(=O)/C(=N\O)c3csc(N)n3)[C@H]2SC1 (stereo in doubt),inactive,
CCCCCN(C)CCC(O)(P(=O)(O)O)P(=O)(O)O,inactive,
C=CC[C@@H]1C=C(C)C[C@H](C)C[C@H](OC)[C@H]2O[C@@](O)(C(=O)C(=O)N3CCCC[C@H]3C(=O)O[C@H](C(C)=C[C@@H]3CC[C@H](O)[C@H](OC)C3)[C@@H](C)[C@@H](O)CC1=O)[C@@H](C)C[C@@H]2OC,inactive,
CC(C)CN(C[C@@H](O)[C@H](Cc1ccccc1)NC(=O)O[C@H]1CO[C@H]2OCC[C@H]21)S(=O)(=O)c1ccc(N)cc1,inactive,
CC(C)c1nc(N(C)S(C)(=O)=O)nc(-c2ccc(F)cc2)c1/C=C/C(O)CC(O)CC(=O)O (centres undefined),inactive,
C=C1[C@H](CO)[C@@H](O)C[C@@H]1n1cnc2c(=O)[nH]c(N)nc21,inactive,
O=C1Nc2ccc(Cl)cc2C(c2ccccc2Cl)=NC1O (centres undefined),inactive,
Clc1ccc2c(c1)C(c1ccccc1)=NCc1nncn1-2,inactive,
